Reference: PubChem BioAssay AID588850 (Sanford-Burnham Center for Chemical Genomics, 2011)
Values joined by “and” are separate entries in the source; they are usually repeats but may differ in a detail not shown here. Equal values may be shown once. In all, about 360,000 compounds went through this assay and about 3,100 (0.86%) were called active. The list comes from a sample in which actives are over-represented; it also holds similar structures and randomly drawn compounds. Values without a mark were called inactive.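 Rule for the calls: active = at least 50% inhibition at 5 µM, scaled per plate between neutral and stimulator controls; inactive = the rest.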

test: inhibitors of PAF-induced NF-kB signaling, primary screen, cell-based, GFP fluorescence, uHTS (AID 588850); settings: KKLEB NF-kB-GFP reporter, GFP fluorescence overnight, at 5 µM, active compounds read high;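 note: PAF is a Pseudomonas aeruginosa culture filtrate used as stimulus; plate controls were PAF-stimulated DMSO wells for no effect and unstimulated DMSO wells for full effect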

| SMILES | inhibition |
| --- | --- |
| Cc1ccc(S(=O)(=O)/N=C2\C=C(NS(=O)(=O)c3ccc(C)cc3)C(=O)c3ccccc32)cc1 | 68.9% (active) |
| COc1cccc(N2CCN(CC(=O)Nc3ccnn3C3CCCC3)CC2)c1 | -19% |
| COc1ccc(NC(=O)/C(Cl)=C(/Cl)S(=O)Cc2ccc(C)cc2)cn1 (stereo not drawn) | 90% (active) |
| COc1ccc(S(=O)(=O)/N=C2\C=C(NS(=O)(=O)c3ccccc3)C(=O)c3ccccc32)cc1 | 45% |
| N#CCCC(C#N)(c1cccnc1)N1CCOCC1 (stereo not drawn) | -15.6% |
| Cc1nc(N2CCC(C)CC2)c2c(C)c(C(=O)Nc3cc(F)ccc3C)sc2n1 | 27.1% |
| O=C(/C=C/Sc1ncn[nH]1)c1ccc(Cl)cc1 | 42.7% |
| COC(=O)C1=C(C)NC2=C(C(=O)c3ccccc32)C1c1ccc(-c2ccc(C(=O)O)cc2)o1 (stereo not drawn) | 76.6% (active) |
| Cc1ccc(C(=O)N2CCN(S(=O)(=O)N3CCOCC3)CC2)cc1 | 15.9% |
| COCCCNC(=S)N1CCN(c2nc(-c3cccc(OC)c3)cs2)CC1 | -8.2% |
| CC(=O)O[C@]1(C(C)=O)CC[C@H]2[C@@H]3C=C(C)C4=CC(=O)CC[C@]4(C)[C@H]3CC[C@@]21C | 39.9% |
| CC(C)CC1C(=O)N(Cc2cn(Cc3ccco3)nn2)CCS(=O)(=O)N1Cc1ccc(-c2ccc(Cl)c(Cl)c2)cc1 (stereo not drawn) | 66.8% (active) |
| CC(C)Cc1nn2c(=O)cc(O)nc2s1 | -9.2% |
| CCOC(=O)c1c(C)[nH]c2c1-c1ccccc1C(=O)C2=O | 86.7% (active) |
| COc1ccc(CCNc2ncnc3nc[nH]c23)cc1OC | 14.3% |
| CCOc1c(Nc2cccc(Cl)c2)c(=O)c1=O | -0.1% |
| COc1cc(C=C(OC(C)=O)c2ccc3c(c2)OCO3)cc(OC)c1OC | -22.3% |
| C=CCN1C(=O)C(Cc2ccc(OCC)cc2)SC1=Nc1ccc(C(=O)O)cc1 (stereo not drawn) | 4.1% |
| COc1ccc(-c2ccc(CN3C(CC(C)C)C(=O)N(Cc4cn(CC5CCCCC5)nn4)CCS3(=O)=O)cc2)cn1 (stereo not drawn) | 66.1% (active) |
| CC(Nc1ccc([N+](=O)[O-])cc1[N+](=O)[O-])c1ccccc1 (stereo not drawn) | 4.8% |
| CC(C)c1ccc(CC(=O)N2CCC2(C)C(=O)NS(=O)(=O)c2ccc(C(C)(C)C)cc2)cc1 (stereo not drawn) | 3.4% |
| Cc1cccc(C)c1NC(=S)N(Cc1cccnc1)Cc1ccccc1Cl | -1.1% |
| Cc1cc(C(=O)CCC(=O)NNC(=O)c2ccccc2O)c(C)s1 | -22% |
| Cc1ccc(NC(=O)NC(=O)CSc2nnc(-c3ccc(OC(F)F)cc3)n2N)c(C)c1 | -26.2% |

| SMILES | inhibition |
| --- | --- |
| CC1CCc2c(c3ccccc3[nH]c2=O)O1 (stereo not drawn) | 0.4% |
| CCOC(=O)C1=C(CC)Nc2ccccc2N=C1N | -14.1% |
| Brc1ccc2ncnc(NCc3cccnc3)c2c1 | 57% (active) |
| O=[N+]([O-])c1cc(Br)c(O)c(/C=N/Nc2nc3ccccc3s2)c1 | 63.5% (active) |
| CC(C)CCNC(=O)c1[nH]c(C(F)(F)F)nc1-c1ccccc1 | -2.1% |
| Cc1ccccc1-c1ccc2c(c1)O[C@@H](CN(C)Cc1ccc(C(=O)O)cc1)[C@@H](C)CN([C@H](C)CO)S2(=O)=O | 44.9% |
| Cc1ccc(C(=O)CCC(=O)N(C)CC(=O)Nc2c(Cl)cccc2Cl)cc1 | -7.8% |
| COc1ccc(-c2ccc(CN3C(CC(C)C)C(=O)N(Cc4cn(CC5CCCCC5)nn4)CCS3(=O)=O)cc2)cc1 (stereo not drawn) | 41.4% |
| CCOC(=O)c1sc2nc(C)nc(SCC(N)=O)c2c1C | 11.9% |
| Cc1ccc2c(c1)N(CC(=O)N1CCCc3ccccc31)C(=O)C(C)O2 (stereo not drawn) | 7.2% |
| Cc1ccc(SCC(=O)c2cc(C)c(OC(=S)N(C)C)c(C)c2)cc1 | 0% |
| Cc1nn2c(c1-c1ccccc1)N=C(c1ccco1)CC2c1ccccc1 (stereo not drawn) | -5.8% |
| Cc1ccc(NC(=O)CN(C)C(=O)COC(=O)c2nccnc2N)cc1 | -12.4% |
| CN(C(=O)CCN1C(=O)/C(=C/c2ccccc2F)SC1=S)C1CCS(=O)(=O)C1 (stereo not drawn) | -14.9% |
| Cc1ccc([C@H]2C[C@H](O)[C@@H](n3cc(COC(=O)c4ccccc4)nn3)CN2CC2CCCCC2)cc1 | 58.5% (active) |
| NNc1cccc(C=Cc2ccccc2)cc1=O | 3.8% |
| Cc1ncc(CC(=O)n2cc(C(=O)c3cc(Cl)ccc3O)cn2)s1 | 60.8% (active) |
| O=C(Nc1ccn(Cc2ccccc2)n1)c1n[nH]c([N+](=O)[O-])c1Cl | -15.6% |
| O=C(Nc1cccc2ccccc12)c1onc2c1CCCC2 | -10.2% |
| COc1cc(NC(=O)c2cncc(-c3ccc(C#N)cc3)c2)cc(C(=O)Nc2cccc(C(F)(F)F)c2)c1 | -39% and -21.4% |
| c1nnc2c3c4c(sc3ncn12)CCC4 | 59% (active) |
| Cc1ccc(-n2cc(CN(C)Cc3nccn3C)c(-c3cccc(C)c3)n2)cc1 | 28.4% |
| N#Cc1c(N)nc2c3c(sc(=N)c2c1N)NC(=O)CC3c1ccccc1Cl (stereo not drawn) | -8.3% |
| O=C(c1ccccc1)N1CCN(C(=O)c2cc3nc(-c4ccccc4)cc(C(F)(F)F)n3n2)CC1 | -4.4% |
